IDE exosite inh – insulin-degrading enzyme (human) exo-site inhibition. P14735. purified IDE, FL-6b probe fluorescence polarization; hits give low values. z-score at 20 µM. 17,000 tested, 6.3% active. AID 1259349;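 active means z-score of -3 or lower, meaning strong loss of probe binding signal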;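 further: His-tagged human IDE residues 42-1019 made in E. coli with 30 nM FL-6b probe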
The depositor's hits bear a star; ! = not confirmed by another sample. The full list was thinned out, with hits kept by preference.

SMILES | IDE exosite inh
C[C@H]1CN([C@@H](C)CO)C(=O)CCCn2nncc2CO[C@@H]1CN(C)Cc1ccc2c(c1)OCCN2C | -0.954
C[C@H]1CN([C@@H](C)CO)C(=O)CCCn2nncc2CO[C@@H]1CN(C)S(=O)(=O)c1ccc2c(c1)OCCCO2 | -0.0324
COc1ccccc1NC(=O)N1CC(=O)N2[C@H](C1)[C@H](c1ccc(-c3ccc(F)cc3)cc1)[C@@H]2CO | 2.17
C/C=C/c1ccc([C@@H]2[C@@H](CO)N3C(=O)CN(C(=O)c4cccc(F)c4)C[C@@H]23)cc1 | 0.963
CCCC#Cc1ccc([C@H]2[C@H](CO)N3CCCCN(Cc4cncnc4)C[C@@H]23)cc1 | 2.29
CCCNC(=O)N1CC(=O)N2[C@H](C1)[C@@H](c1ccc(-c3ccc(F)cc3)cc1)[C@@H]2CO | 0.755
COc1cccc(C#Cc2ccc([C@@H]3[C@@H](CO)N4C(=O)CN(C(=O)Cc5cccnc5)C[C@H]34)cc2)c1 | -2.35
CN(C)CCCNC(=O)[C@H]1[C@H](CO)[C@H]2Cn3c(ccc(-c4cccnc4)c3=O)[C@@H]1N2C(=O)CC1CC1 | 0.337
CCCC#Cc1ccc([C@@H]2[C@@H](CO)N3C(=O)CN(C(=O)Nc4cc(F)ccc4F)C[C@@H]23)cc1 | 3.38
C(=C\c1ccc(C2[C@H]3CNC[C@@H]2N3Cc2ccccn2)cc1)/c1ccccc1 (stereo partly drawn) | -3.77*!
O=C1CN(S(=O)(=O)c2ccccc2)C[C@H]2[C@@H](c3ccc(C4=CCCC4)cc3)[C@@H](CO)N12 | 5.37
CN(C)C(=O)c1ccc(-c2ccc([C@H]3[C@H](CO)N4CCCCN(Cc5cncnc5)C[C@@H]34)cc2)cc1 | 3.11
O=C(C[C@@H]1C=C[C@H](NC(=O)Nc2ccc3c(c2)OCO3)[C@H](CO)O1)NCCCN1CCOCC1 | 1.65
COc1ccc2c3c(n(C)c2c1)[C@H](CO)N(C)CC31CCN(C(=O)NC(C)C)CC1 | -1.74
CN1c2ccc(-c3cccc(C#N)c3)cc2[C@@H]2[C@@H](CCN2C(=O)CN2CCOCC2)[C@H]1CO | 1.49
O=C(CN1CCOCC1)N1CCCCN2[C@@H](CO)[C@@H](c3ccc(Br)cc3)[C@@H]2C1 | 1.25
CCC(=O)N1CC(=O)N2[C@H](CO)[C@@H](c3ccc(-c4cccnc4)cc3)[C@@H]2C1 | -1.45
O=C(Nc1ccc2c(c1)[C@@H]1C[C@H](CC(=O)N3CCCCC3)O[C@H](CO)[C@@H]1O2)NC1CCCCC1 | 0.994
COc1ccc(-c2ccc([C@@H]3[C@H]4CN(Cc5ccc(F)cc5)CC(=O)N4[C@H]3CO)cc2)cc1 | 2.47
O=C(CN1CCOCC1)N1CCCCN2[C@H](CO)[C@H](c3ccc(C#Cc4ccccc4F)cc3)[C@H]2C1 | -5.53*
CN(C)C(=O)c1cccc(-c2ccc([C@@H]3[C@@H](C#N)N(C(=O)C4CC4)[C@@H]3CO)cc2)c1 | -3.58*
O=C(Nc1cccc(F)c1)N1CC(=O)N2[C@H](CO)[C@H](c3ccc(Br)cc3)[C@@H]2C1 | 0.0247
CO[C@H]1CN(C)C(=O)c2cc(NC(=O)C3CCCCC3)ccc2OC[C@@H](C)N(C(=O)c2ccccc2)C[C@@H]1C | 0.271
CC(=O)N1[C@H](CO)[C@H](c2ccccc2)[C@H]1CNC(=O)CN1CCOCC1 | -1.37
CCC(=O)N1CC(=O)N2[C@@H](CO)[C@H](c3ccc(C#CCc4ccccc4)cc3)[C@@H]2C1 | -3.78*
SMILES | IDE exosite inh
O=C(CN1CCOCC1)N1CCCCN2[C@H](C1)[C@@H](c1ccc(C#Cc3ccccc3F)cc1)[C@@H]2CO | -5*
COc1cccc(-c2ccc([C@H]3[C@@H](CO)N4C(=O)CN(C(=O)c5cccnc5)C[C@@H]34)cc2)c1 | -1.83
Cc1noc(C)c1NC(=O)N1C[C@H](O)COC[C@@H]2O[C@@H](CC(=O)N[C@H]3CCN(Cc4ccccc4)C3)CC[C@H]21 | -0.0611
C[C@H](NC(=O)C[C@H]1CC[C@@H]2[C@H](COC[C@H](O)CN2Cc2ccc(C(F)(F)F)cc2)O1)c1ccccc1 | -1.27
COc1ccc2c3c([nH]c2c1)[C@@H](CO)N(C(=O)C1CCOCC1)CC31CCN(Cc2cccc(F)c2)CC1 | -0.842
N#C[C@@H]1[C@H](c2ccc(C#Cc3ccccc3F)cc2)[C@H](CO)N1C(=O)c1cccnc1 | -1.67
COc1ccc(-c2ccc([C@@H]3[C@@H](C#N)N(C(=O)C4CCCC4)[C@H]3CO)cc2)cc1 | 0.898
O=C(CN1CCOCC1)N[C@@H]1CC[C@@H](CCn2cc(C3CC3)nn2)O[C@@H]1CO | -0.96
C[C@@H]1CC(=O)NCC/C=C\C[C@@H](c2ccc3c(c2)OCO3)NC1=O | -0.883
O=C(c1ccccc1)N1CC(=O)N2[C@H](CO)[C@@H](c3ccc(/C=C/c4ccccc4)cc3)[C@@H]2C1 | -1.62
N#C[C@@H]1[C@H](c2ccc(C#Cc3ccccc3F)cc2)[C@@H](CO)N1C(=O)c1cccnc1 | -4.03*
C/C=C/c1ccc([C@@H]2[C@@H](CO)N(C(=O)CN(C)C)C23CN(C(=O)C2CCOCC2)C3)cc1 | 0.0531
COc1cccc(-c2ccc([C@@H]3[C@@H](C#N)N(C(=O)Cc4ccncc4)[C@@H]3CO)cc2)c1 | -10*
